Calls of active or inactive are those of the source.
Experiments:
[1] = tested on: PRMT1 (protein arginine N-methyltransferase 1); assay: small molecules binding arginine methyltransferase PRMT1 – biochemical, small-molecule microarray, 635 nm fluorescence, primary screen (AID 1088); conditions: higher = more signal;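 note: binding of Prmt1 protein to compounds spotted on small-molecule microarray slides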
[2] = growth effects on S. cerevisiae YJM789 – YJM789 clinical isolate, OD600, 24 h, basal, primary screen (AID 1089); conditions: higher = more signal, called active from +8 up or from −8 down;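 note: growth of clinical yeast isolate S. cerevisiae YJM 789 seeded 1000 cells per well; test concentration not given here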
[3] = S. pombe growth modifiers, basal conditions – strain 972, OD600, 24 h, no modulator, primary screen (AID 1090);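 note: basal condition with compound alone and no growth modifier present; test concentration not given here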; conditions: S. pombe 972 growth, higher = more signal, called active from +8 up or from −8 down
[4] = budding yeast growth modifiers under rapamycin – strain BY4716, OD600, 96 h, primary screen (AID 1091); note: test concentration not given here; conditions: S. cerevisiae BY4716 + rapamycin, higher = more signal, called active from +8 up or from −8 down
[5] = biological target: Torsin-1A-interacting protein 2 (Homo sapiens) (UniProt Q8NFQ8); assay: small molecules binding lysate-expressed LULL1 – cell lysate, human LULL1 lysate, 635/667 nm fluorescence, primary screen (AID 1092); conditions: small-molecule microarray, hLULL1 lysate binding, 635 nm fluorescence; higher = more signal;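 note: probe is lysate of COS7 cells overexpressing human LULL1; score merges per-feature 667 nm fluorescence with signal-to-noise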
[6] = optical density change of DRC41 E. coli – strain DRC41, OD650, 24 h, E. coli filamentation project, primary screen (AID 1093);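 note: MC1000 strain lacking acrAB efflux and sulA so SOS filamentation is blocked; test concentration not given here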; conditions: E. coli DRC41 growth, higher = more signal, called active from +8 up or from −8 down
[7] = probe aLefty2 binding to arrayed compounds – biochemical, biotinylated probe, 635/667 nm fluorescence, primary screen (AID 1094); conditions: small-molecule microarray, higher = more signal;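 note: score merges spot fluorescence near 667 nm with spot signal-to-noise ratio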
[8] = tested on: Noggin (protein binding on small-molecule microarray); assay: small molecules binding Noggin protein – biochemical, 635/667 nm fluorescence, primary screen (AID 1095); conditions: 635 nm fluorescence, higher = more signal;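 note: score merges 667 nm feature fluorescence with signal to noise over triplicate slides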
[9] = biological target: Neurogenic locus notch homolog protein 3 (Homo sapiens) (UniProt Q9UM47); assay: small molecules binding NOTCH3 protein – biochemical, 635/667 nm fluorescence, primary screen (AID 1096); conditions: small-molecule microarray, 635 nm fluorescence, higher = more signal
[10] = probe aEGFR binding to arrayed compounds – biochemical, biotinylated probe, 635/667 nm fluorescence, primary screen (AID 1097); conditions: small-molecule microarray, higher = more signal;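 note: probe is a biotinylated anti-EGFR antibody binding compounds printed on slides; score combines fluorescence near 667 nm and signal to noise of each spot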

Chain of Torsin-1A-interacting protein 2 (Homo sapiens) (Q8NFQ8 whole entry, looked up): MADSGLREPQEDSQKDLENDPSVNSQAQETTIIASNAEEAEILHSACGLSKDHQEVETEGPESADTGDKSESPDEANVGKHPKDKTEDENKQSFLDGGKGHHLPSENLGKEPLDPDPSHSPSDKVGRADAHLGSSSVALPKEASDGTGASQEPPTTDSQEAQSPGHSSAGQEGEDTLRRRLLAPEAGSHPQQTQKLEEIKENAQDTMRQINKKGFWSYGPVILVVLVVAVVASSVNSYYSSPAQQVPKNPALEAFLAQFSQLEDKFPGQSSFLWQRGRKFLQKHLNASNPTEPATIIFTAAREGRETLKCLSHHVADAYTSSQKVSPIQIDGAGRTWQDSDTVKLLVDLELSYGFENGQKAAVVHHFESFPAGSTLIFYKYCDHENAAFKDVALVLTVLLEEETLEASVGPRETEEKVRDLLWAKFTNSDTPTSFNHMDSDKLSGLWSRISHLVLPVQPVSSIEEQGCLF
Chain of Neurogenic locus notch homolog protein 3 (Homo sapiens) (Q9UM47 whole entry, looked up): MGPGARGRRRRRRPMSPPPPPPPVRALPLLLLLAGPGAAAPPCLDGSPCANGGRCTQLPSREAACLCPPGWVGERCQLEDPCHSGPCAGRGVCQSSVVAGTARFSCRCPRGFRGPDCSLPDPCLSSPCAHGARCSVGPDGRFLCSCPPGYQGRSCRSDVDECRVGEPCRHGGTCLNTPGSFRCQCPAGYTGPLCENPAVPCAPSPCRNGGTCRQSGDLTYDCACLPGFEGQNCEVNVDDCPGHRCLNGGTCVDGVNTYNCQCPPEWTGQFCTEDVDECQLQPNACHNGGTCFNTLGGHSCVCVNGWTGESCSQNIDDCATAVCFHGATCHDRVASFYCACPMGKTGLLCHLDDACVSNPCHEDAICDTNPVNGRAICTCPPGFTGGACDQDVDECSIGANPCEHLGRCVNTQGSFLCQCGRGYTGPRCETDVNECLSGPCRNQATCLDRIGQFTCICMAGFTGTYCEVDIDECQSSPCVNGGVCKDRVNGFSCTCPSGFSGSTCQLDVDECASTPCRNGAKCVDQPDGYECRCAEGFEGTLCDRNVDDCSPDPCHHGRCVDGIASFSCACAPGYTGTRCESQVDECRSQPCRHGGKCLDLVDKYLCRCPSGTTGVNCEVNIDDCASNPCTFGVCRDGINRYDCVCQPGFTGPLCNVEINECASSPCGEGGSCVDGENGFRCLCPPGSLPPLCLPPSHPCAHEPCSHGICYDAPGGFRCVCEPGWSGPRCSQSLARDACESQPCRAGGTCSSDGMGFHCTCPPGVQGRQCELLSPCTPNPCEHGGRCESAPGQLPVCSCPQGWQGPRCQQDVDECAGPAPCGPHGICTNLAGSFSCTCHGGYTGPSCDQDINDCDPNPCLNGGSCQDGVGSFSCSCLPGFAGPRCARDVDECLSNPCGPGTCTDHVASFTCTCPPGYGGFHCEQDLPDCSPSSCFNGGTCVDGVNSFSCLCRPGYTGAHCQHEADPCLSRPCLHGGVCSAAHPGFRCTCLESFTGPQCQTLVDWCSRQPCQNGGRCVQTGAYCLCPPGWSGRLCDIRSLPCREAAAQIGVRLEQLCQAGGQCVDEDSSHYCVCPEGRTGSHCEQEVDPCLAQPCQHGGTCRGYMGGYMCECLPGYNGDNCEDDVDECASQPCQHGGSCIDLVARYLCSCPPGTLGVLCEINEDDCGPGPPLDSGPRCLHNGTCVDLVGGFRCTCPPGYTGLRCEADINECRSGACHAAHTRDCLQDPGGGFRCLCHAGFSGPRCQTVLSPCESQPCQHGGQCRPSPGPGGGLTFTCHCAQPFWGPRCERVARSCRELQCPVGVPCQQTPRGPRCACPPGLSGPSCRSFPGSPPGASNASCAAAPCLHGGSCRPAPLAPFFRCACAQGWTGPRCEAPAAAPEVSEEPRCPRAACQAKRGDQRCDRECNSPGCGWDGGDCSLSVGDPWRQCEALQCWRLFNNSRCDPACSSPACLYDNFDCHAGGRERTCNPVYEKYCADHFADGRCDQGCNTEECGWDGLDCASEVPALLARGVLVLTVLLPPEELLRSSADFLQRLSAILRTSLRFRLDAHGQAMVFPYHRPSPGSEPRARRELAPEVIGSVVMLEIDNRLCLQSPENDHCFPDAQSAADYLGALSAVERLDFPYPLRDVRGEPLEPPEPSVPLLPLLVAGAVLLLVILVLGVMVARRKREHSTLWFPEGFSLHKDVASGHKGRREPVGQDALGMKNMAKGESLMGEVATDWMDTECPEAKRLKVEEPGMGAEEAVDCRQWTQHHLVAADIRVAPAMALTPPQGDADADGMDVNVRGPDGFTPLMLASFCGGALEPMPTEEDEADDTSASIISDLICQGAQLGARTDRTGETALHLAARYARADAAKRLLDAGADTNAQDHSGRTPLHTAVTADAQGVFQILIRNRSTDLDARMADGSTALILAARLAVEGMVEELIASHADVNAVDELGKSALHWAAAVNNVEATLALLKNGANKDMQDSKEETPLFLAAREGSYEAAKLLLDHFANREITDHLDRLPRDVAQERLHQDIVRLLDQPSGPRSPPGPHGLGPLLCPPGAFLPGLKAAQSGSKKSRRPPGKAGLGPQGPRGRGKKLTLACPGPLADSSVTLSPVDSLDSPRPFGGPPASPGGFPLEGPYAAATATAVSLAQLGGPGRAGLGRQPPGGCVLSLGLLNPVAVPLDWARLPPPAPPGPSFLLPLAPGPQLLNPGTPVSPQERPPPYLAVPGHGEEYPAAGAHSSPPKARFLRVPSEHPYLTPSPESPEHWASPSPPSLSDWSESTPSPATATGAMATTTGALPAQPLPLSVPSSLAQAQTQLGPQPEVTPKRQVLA

Row | SMILES | composite z-score [1] | z-score [2] | z-score [3] | z-score [4] | composite z-score [5] | z-score [6] | composite z-score [7] | composite z-score [8] | composite z-score [9] | composite z-score [10]
1 | COCC(=C=CC[C@@H](O)c1cccc(OCCO)c1)C[C@@H](O)c1ccccn1 | 0.523 | 1.09 (inactive) | -0.416 (inactive) | -0.648 (inactive) | 1.12 | 0.257 (inactive) | -0.193 | 0.657 | 0.599 | -0.137
2 | C=CCNC(=O)[C@@H]1[C@H]2C(=O)O[C@H](c3ccccc3)[C@H](c3ccccc3)N2[C@H](c2ccc(O)cc2)[C@@]12C(=O)N(C(=O)OCCOC)c1ccc(C#CCNC(N)=O)cc12 | 1.03 | -1.76 (inactive) | 0.18 (inactive) | 0.462 (inactive) | 2.29 | -0.213 (inactive) | 0.261 | 1.12 | 1.1 | -0.0549
3 | CC(C)C(=C=CC[C@H](O)c1ccc(OCCO)cc1)CCO | 1.55 | -1.83 (inactive) | -1.27 (inactive) | -0.768 (inactive) | 2.22 | -0.327 (inactive) | -0.0113 | 1.37 | -0.0409 | -0.12
4 | NCCCCCNC(=O)[C@@H]1C[C@@H]2C(=O)N[C@@H](Cc3ccccc3)C(=O)N2[C@@H]1c1ccc(O)cc1 | 1.31 | -0.247 (inactive) | -0.448 (inactive) | -0.367 (inactive) | 1.66 | -0.811 (inactive) | -0.0717 | 0.923 | 0.452 | 0.0381
5 | COc1ccc(C(=O)Nc2ccc(CN3C(=O)[C@]4(O[C@H](CCO)[C@@H]([Si](C)(C)c5ccc(OC)cc5)[C@@H]4C)c4ccccc43)cc2)cc1 | 1.47 | -0.0534 (inactive) | -12.2 (active) | 1.62 (inactive) | 2.17 | -0.324 (inactive) | 0.0412 | 0.827 | 1.13 | -0.183
6 | CC1CC/C=C\[C@H]2OC34C=CCN(C(C)(C)C)C(=O)[C@H]3N(CCO)C(=O)[C@@H]4C2C(=O)O1 (stereo not given in full) | 1.06 | -1.33 (inactive) | -0.905 (inactive) | -0.471 (inactive) | 2.92 | 1.45 (inactive) | -0.0589 | 0.112 | -0.916 | -0.312
7 | Cc1ccccc1C(O)C1C=CC2C(=O)N(c3ccccc3)C(=O)C2N1Nc1ccc(C(C)C)cc1 (stereo not given) | 1.13 | 1.38 (inactive) | 0.0135 (inactive) | 0.798 (inactive) | 2.3 | -1.89 (inactive) | -0.0675 | -0.0693 | 1.07 | 0.0461
8 | O=C(CS)NCCCCCCNC(=O)[C@@H]1C[C@@H]2C(=O)NCC(=O)N2[C@@H]1c1cccc(OCCO)c1 | 1.01 | 0.309 (inactive) | 0.156 (inactive) | 0.616 (inactive) | 3.09 | 0.456 (inactive) | -0.327 | -0.07 | 0.188 | -0.0662
9 | C[N+](C)(C)CCCCCCNC(=O)[C@@H]1C[C@@H]2C(=O)N[C@@H](Cc3ccccc3)C(=O)N2[C@@H]1c1cccc(OCCO)c1 | 1.57 | -0.165 (inactive) | 0.297 (inactive) | -0.214 (inactive) | 2.87 | 1.02 (inactive) | 0.0235 | 1.82 | 1.09 | -0.0688
10 | C=C[C@H](CO[Si](CC)(CC)CC)N(Cc1ccc(OC(C)=O)c(OC)c1)S(=O)(=O)c1ccc(Br)cc1 | 0.87 | -1.77 (inactive) | -1.01 (inactive) | 0.196 (inactive) | 1.6 | 0.415 (inactive) | 0.476 | -0.0715 | -0.334 | 0.0819
11 | COC(=O)[C@@]1(Cc2ccccc2)[C@H]2c3cc(C(=O)N(C)C)n(Cc4ccsc4Br)c3C[C@H]2CN1C(=O)c1ccccc1 | -0.481 | 1.04 (inactive) | 1.17 (inactive) | 2.66 (inactive) | 3.32 | 0.166 (inactive) | 0.313 | 0.0244 | 1.05 | 0.196
12 | COC(=O)[C@@]1(Cc2ccc(OC)cc2)[C@@H]2C(=CC(=O)[C@H]2CC(=O)C(=O)N2CCCC2)CN1C(=O)c1ccccc1 | -1.55 | 0.201 (inactive) | 0.097 (inactive) | 0.176 (inactive) | 2.99 | 0.355 (inactive) | 0.336 | 0.0255 | 0.735 | 0.386
13 | CC[C@@H]1C=C(C(=O)O)[C@H](c2ccc(Br)cc2)N1S(=O)(=O)c1ccc(C)cc1 | 0.399 | -0.564 (inactive) | 0.794 (inactive) | -0.535 (inactive) | 2.7 | -0.319 (inactive) | 0.295 | 0.37 | 0.481 | -0.0512
14 | CN(C)C(=O)[C@@]1(CCS(=O)(=O)c2ccccc2)COC(c2ccc(OCCCO)cc2)=N1 | 0.494 | -0.126 (inactive) | 1.45 (inactive) | 0.546 (inactive) | 3.63 | 0.199 (inactive) | -0.0258 | -0.252 | -0.136 | 0.36
15 | CC(C)[Si](C#Cc1ccc(Oc2ccccc2)cc1)(O[Si](C#Cc1ccc(Oc2ccccc2)cc1)(C(C)C)C(C)C)C(C)C | 0.578 | 1.8 (inactive) | 0.267 (inactive) | 4.06 (inactive) | 0.981 | 1.06 (inactive) | -0.192 | 0.267 | -0.0319 | 0.0746
16 | C=C(CCCC)/C(=C/C[C@H](OC(C)=O)c1ccccc1OCCO)c1cc(C(=O)OC)ccc1OC | -0.0836 | 0.556 (inactive) | -0.886 (inactive) | -0.24 (inactive) | 0.405 | 1.18 (inactive) | -0.171 | -0.035 | 0.212 | -0.126
17 | [N-]=[N+]=Nc1ccccc1[C@@H]1OC(c2ccc(OCCCO)cc2)=N[C@]1(Cc1ccccc1)C(=O)N1CCOCC1 | 1.56 | 0.785 (inactive) | -1.26 (inactive) | 1.85 (inactive) | 3.22 | 0.301 (inactive) | 0.225 | 0.328 | 1.1 | 0.276
18 | CC(C)CNC(=O)[C@@]1(Cc2ccccc2I)c2ccccc2C(=O)N(C2CCCCC2)[C@H]1c1ccc(CO)cc1 | 1.57 | -1.32 (inactive) | -0.597 (inactive) | 0.153 (inactive) | 1.28 | -0.518 (inactive) | 0.164 | -0.235 | 0.497 | 0.0066
19 | C=C(COC)C(=O)CC[C@@H](OC(C)=O)c1ccc(CO)o1 | 1.43 | -1.22 (inactive) | -0.198 (inactive) | -0.22 (inactive) | -0.0809 | 0.433 (inactive) | -0.117 | 1.11 | 0.612 | -0.0463
20 | C=CCN1C(=O)[C@]2(O[C@H](CCn3cc([C@H](O)c4ccccc4)nn3)[C@@H]([Si](C)(C)c3ccc(OC)cc3)[C@@H]2C)c2ccccc21 | 0.267 | -1.25 (inactive) | 0.0123 (inactive) | -0.198 (inactive) | 0.41 | -0.68 (inactive) | -0.113 | -0.308 | 0.183 | -0.145
21 | COC(=O)[C@@]1(Cc2ccc(F)cc2)[C@H]2c3cc(C(=O)N4CCCC4)n(Cc4ccc(S(C)(=O)=O)cc4)c3C[C@H]2CN1C(=O)c1ccccc1 | -0.0384 | -0.13 (inactive) | 0.365 (inactive) | 1.48 (inactive) | 3.29 | -1.02 (inactive) | 0.267 | -0.771 | 1.02 | 0.123
22 | CCOC(=O)C[C@H]1[C@H](OC(=O)c2ccc(C(=O)c3ccccc3)cc2)[C@@H](NC(=O)c2ccc3ccccc3c2)c2cc(OCCCO)ccc2N1C(=O)Cc1ccc(OC)cc1 | 0.789 | -0.0229 (inactive) | 0.713 (inactive) | 0.118 (inactive) | 1.43 | 0.458 (inactive) | 0.0633 | 0.0199 | 0.479 | -0.0688
23 | COc1cc2c(cc1O)C(C1CC1)N(Cc1sc3ccccc3c1Cl)CC2 (stereo not given) | 0.641 | -26 (active) | -20 (active) | -1.46 (inactive) | 3.15 | -0.587 (inactive) | -0.0468 | -0.181 | 0.579 | -0.149
24 | CC(C)C(=C=CC[C@@H](O)c1ccc(OCCO)cc1)C[C@@H](O)COCc1ccccc1 | 1.54 | -1.06 (inactive) | -1.09 (inactive) | -0.418 (inactive) | 1.93 | 1.14 (inactive) | -0.192 | 1.65 | 0.652 | -0.135
25 | Cc1ccc(S[C@]2(C(=O)O)CC(=O)N(C(C)C)[C@@H]2c2ccc(CO)cc2I)cc1 | 1.55 | -2.31 (inactive) | -2.85 (inactive) | 1.55 (inactive) | 2.21 | 3.25 (inactive) | 0.122 | -0.0137 | 0.271 | 0.0255
26 | COCCCNC(=O)[C@@H]1c2ccccc2C(=O)N(Cc2ccccc2Cl)[C@H]1c1ccc(CO)cc1 | 1.53 | -0.103 (inactive) | -0.329 (inactive) | -0.59 (inactive) | 2.26 | 2.55 (inactive) | -0.101 | 0.522 | 0.388 | -0.13
27 | C=CC[C@]1(C(=O)NCCCOC)N=C(c2ccc(OCCCO)cc2)O[C@H]1c1ccccc1CN=[N+]=[N-] | 1.13 | -1.5 (inactive) | 0.998 (inactive) | -1.71 (inactive) | 3.15 | -0.483 (inactive) | 0.248 | 0.102 | 0.854 | 0.286
28 | C=C(CCCC)C(=O)CC[C@@H](OC(=O)c1ccccc1-c1ccccc1C(=O)O)c1ccc(OCCO)cc1 | 1.53 | -0.848 (inactive) | -1.57 (inactive) | -1.2 (inactive) | 0.259 | 0.502 (inactive) | -0.0272 | 0.931 | 0.462 | -0.0767
29 | CC(=O)NCCCC[C@@H]1NC(=O)[C@H]2C[C@@H](C(=O)NCCCCCCNC(=O)CS)[C@@H](c3ccc(O)cc3)N2C1=O | 1.15 | 1.2 (inactive) | 0.686 (inactive) | 0.983 (inactive) | 3.13 | 0.189 (inactive) | 0.0283 | -0.773 | -0.372 | -0.258

— PubChem BioAssay
